# Source: the supplement of paper PMC6555819
# How the values were obtained:
# Test in all cases: PBM binding z-score (relative to random genomic background probes); higher = stronger binding; sequences stand for … in GC…GCGATTGACAGCGTAGAATGAAGG
# [1] = test system: RARb homodimer (NR concentration 270 nM)
# Summary of the method: (§1)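 For binding z-scores, the reference was random background probes on custom Agilent 4×180K protein-binding microarrays. These arrays were incubated 1 h with ligand-free nuclear receptor dimers in PBS pH 7.4, 2% milk, 0.02% Triton X-100, 1 mM DTT, 0.2 mg/mL BSA and 0.4 mg/ml salmon testes DNA. Fluorescence was scanned after antibody detection of each partner (one per run) and regression-normalized.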
# [2] = test system: RARg:RXRa (NR concentration 270 nM, RXRa partner concentration 90 nM)
# Summary of the method: as §1
# [3] = test system: RARg homodimer (NR concentration 270 nM)
# Summary of the method: as §1
# [4] = test system: RXRa DBDmut IVT, anti-RXR (DBD mutation: RXRa K156A/R161A, NR concentration 90 nM)
# Summary of the method: as §1
# [5] = test system: RXRa homodimer (NR concentration 180 nM)
# Summary of the method: as §1
# [6] = test system: THRa:RXRa (NR concentration 90 nM, RXRa partner concentration 90 nM)
# Summary of the method: as §1
# [7] = test system: THRa homodimer (NR concentration 90 nM)
# Summary of the method: as §1
# [8] = test system: VDR homodimer (NR concentration 270 nM)
# Summary of the method: as §1
Sequence,PBM binding z-score [1],PBM binding z-score [2],PBM binding z-score [3],PBM binding z-score [4],PBM binding z-score [5],PBM binding z-score [6],PBM binding z-score [7],PBM binding z-score [8]
CAGCCTAGGTCCGGGCCAGTATAGGAGGAACGTT,-0.676,-0.685,-0.755,-1.37,-0.779,-0.819,-1.03,-0.835
GCTAGTTGGTCAATAAAAGGTCACACACCGGTCG,5.51,6.07,5.18,0.854,5.51,3.66,1.83,2.11
CCTAGCAGGCCAGGGTCACGCAAGCATTTCGCTT,3.51,4.73,3.74,0.0811,5.81,3.6,1.62,1.53
ACTAGCAGGCCAAGTTTGGGACACTCAAACAAAG,0.289,0.191,0.555,-0.499,-0.592,1.45,0.404,-0.549
AGAACGAGGGCACGCTCAGTTGATAGCAGAGTAG,1.02,1.9,2.25,1.94,1.28,1.82,-0.0296,0.752
AGTCAAAGTTCAGGACGGGGTAACGTAAAGCACG,3.27,5.09,4.51,2.98,3.43,3.8,1.55,2.58
TTATATAGGTAAATGCTAGGTGAAAGTCCGATCT,0.66,0.442,0.423,0.585,0.781,1.62,0.619,0.705
TTACCAAGGTGAAAGGTCGTTTATGCACGCCTTG,2.24,3.89,1.62,1.14,5.38,3.17,0.854,2.03
ATACCAAGGTGATCGTGAGGTCTTTGATACTAAC,0.992,0.797,0.392,0.0771,0.435,2.38,1.65,0.438
ACTATTAGTTGAGACGAGGGCCACCGATAGGTTG,0.318,0.392,0.514,0.0416,0.26,-0.0155,-0.379,-0.0608
CCTTCTGGGCCAAAGGTCATTGATTCCAATGCTC,4.44,5.8,4.73,1.41,6.15,3.44,0.658,2.23
GCAGACAGGTGAAACGCAGGTAGCTCAGGGTGGC,-0.0117,0.108,-0.0233,-0.578,0.367,0.401,-0.86,-0.785
GCAGACAGGTGAAATGCAGGTAACTCAGGGTGGC,0.337,0.64,0.23,-0.341,0.602,1.38,-0.107,-0.285
TAGCCTAGGTCAGATAGGGCCAGTATACGCTATA,1.93,2.8,3.74,-0.288,1.41,4.03,0.0301,-0.0363
TTACCAAGGTGAGCTGAAGTCGTTGATCCAACTC,-0.14,0.0635,-0.108,-0.671,0.0519,0.821,-0.297,-0.905
CCTCGGAGGACAGCAGGAGGTCAGAGCTGCCAGA,3.24,3.07,2.93,-0.25,1.56,2.41,0.786,0.762
